Source: PubChem BioAssay
The entries come from a sample that favours hits as a whole.
JMJD2E inh = blocks human JMJD2E demethylase activity | B2RXH2 | JMJD2E catalytic domain, FDH-coupled NADH fluorescence (FDH is formaldehyde dehydrogenase) | Potency, µM (titrated, usually from 57.1 µM), without a hit: at the top dose activity change, negative = inhibition, usual class: inhibitors | 1.6% of 230,000 active | AID 2147; active = well fitted inhibition curve with a large enough effect, not every such curve was filed as active; inconclusive = small, poorly fitted or top-dose-only effect, or another doubt; inactive = no such curve, though single readings can be large or run the other way;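 note: 0% = wells with enzyme and -100% = buffer wells without enzyme; nearly all actives have a fitted effect of over 50% in size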
APEX1 inh = inhibitors of human APE1 endonuclease | P27695 | recombinant APE1, TAMRA/BHQ-2 abasic DNA cleavage fluorescence | Potency, µM (doses to about 65.8 µM), for the others: at the top dose activity change, negative = inhibition, hits mostly inhibitors | 0.35% of 350,000 active | AID 2517;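 note: plate controls were vehicle for no effect and reference inhibitor for full effect; nearly all actives have a fitted effect of over 55% in size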
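Measures dequenching upon AP-site incision of a 5'-TAMRA/3'-BHQ-2 THF-containing duplex, 50 nM; human APE1 0.75 nM after 15 min room-temperature exposure to compound; kinetic three-point read at one-minute spacing.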
PKM2 activator = activators of human pyruvate kinase M2; 0.34% of 260,000 active; Potency, µM (series often up to 57.5 µM), for the others: top-dose activation, actives largely listed as activators; purified PKM2, Kinase-Glo ATP luminescence, activation; response scale: 0% is enzyme alone, no compound; P14618; note: nearly all actives have a fitted effect of over 55% in size
Target sequence (P14618 whole entry, looked up): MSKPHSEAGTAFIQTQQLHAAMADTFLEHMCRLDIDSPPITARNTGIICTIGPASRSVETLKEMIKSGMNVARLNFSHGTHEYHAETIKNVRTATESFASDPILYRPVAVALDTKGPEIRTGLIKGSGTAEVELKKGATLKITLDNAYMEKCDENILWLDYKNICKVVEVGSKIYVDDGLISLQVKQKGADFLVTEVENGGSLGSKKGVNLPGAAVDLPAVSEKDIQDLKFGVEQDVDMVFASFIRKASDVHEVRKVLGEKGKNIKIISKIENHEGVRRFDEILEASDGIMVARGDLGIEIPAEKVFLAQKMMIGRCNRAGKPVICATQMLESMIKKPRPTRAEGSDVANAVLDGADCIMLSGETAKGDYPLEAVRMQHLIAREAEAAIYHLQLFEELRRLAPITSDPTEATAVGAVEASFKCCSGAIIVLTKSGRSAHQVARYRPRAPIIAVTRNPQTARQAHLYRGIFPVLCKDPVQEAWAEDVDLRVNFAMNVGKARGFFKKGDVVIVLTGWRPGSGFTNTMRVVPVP
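ATP formation by purified human PK-M2, quantified via coupled luciferase luminescence after 1 h at room temperature with 0.1 mM ADP and 0.5 mM PEP final.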
BLM helicase inh = Bloom syndrome helicase (human) inhibition; recombinant BLM DNA unwinding, fluorescence dequenching; AID 2528; P54132; 0.2% of 350,000 active; Potency, µM (series often up to 56.1 µM), for the others: at the top dose activity change, negative = inhibition, most hits filed as inhibitors;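 note: plate controls were vehicle for no effect and no enzyme for full effect; nearly all actives have a fitted effect of over 35% in size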
RECQ1 inh = blocks DNA unwinding by human RECQ1 | Potency, µM (series often up to 57.3 µM), for inactives: at the top dose activity, negative = inhibition, hits mostly inhibitors | P46063 | AID 2549 | 0.54% of 240,000 active | RECQ1 DNA unwinding, red fluorescence kinetic read;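 note: plate controls were vehicle for no effect and no enzyme for full effect; nearly all actives have a fitted effect of over 30% in size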
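50 nM RECQ1T1 preincubated 15 min with compound in Tris pH 8.0 buffer with MgCl2, DTT, Tween-20 and 2.5 ug/ml poly(dI-dC); started with 200 nM TAMRA/BHQ-2 forked duplex and 2 mM ATP. Unwinding read as fluorescence (525/598 nm), two reads 2 h apart.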
* = called active by the depositor; i = inactive; ? = inconclusive; · = no result shown; ! = not active in a repeat; [ ] = another dose, or the depositor's remark. Unless noted, calls come from the whole dose curve; as a rule, active = well fitted curve in the direction sought with a large enough effect; inconclusive = small, poorly fitted or top-dose-only effect, or another doubt; inactive = no such curve, though single readings can be large; an effect the other way counts as inactive or inconclusive. Unless noted, % is set by controls: 0 for no effect and ±100 for the full control effect; potency is the fitted concentration of half-maximal effect.

SMILES	JMJD2E inh	APEX1 inh	PKM2 activator	BLM helicase inh	RECQ1 inh
CCC(C)N1C(=O)/C(=C\c2cnc(N(C)C)nc2)C(=O)NC1=S (stereo unspecified)	-12.9%	1.4%	0.0%	-4.6%	-13.6%
CCOC(=O)c1c(NS(=O)(=O)c2ccccc2)n(CCCOC)c2nc3ccccc3nc12	?	?	-3.2%	5.62µM*	-2.4%
CCCCC(=O)N/N=C/c1c(O)n(CCc2ccccc2)c(=O)[nH]c1=O	?	3.1%	-2.5%	0.4%	0.4%
Cc1c(O)c(=O)ccn1C	7.94µM*	9.0%	8.7%	-4.2%	10.9%
COc1ccc(C=O)cc1OC	·	-1.9%	·	·	-9.1%
Nn1cnnc1	·	2.3%	·	·	-1.5%
C[C@H]1CC[C@]2(NC1)O[C@H]1C[C@H]3[C@@H]4CC[C@H]5C[C@@H](O)CC[C@]5(C)[C@H]4CC[C@]3(C)[C@H]1[C@@H]2C	·	-4.0%	·	·	·
C[C@]12CC[C@@H]3c4ccc(O)cc4CC[C@H]3[C@@H]1C[C@@H](O)[C@@H]2O[C@@H]1O[C@H](C(=O)O)[C@@H](O)[C@H](O)[C@H]1O	22.4µM*	13.9%	0.1%	-5.0%	-11.5%
CCOC(=O)CC(NC(=O)C(Cc1ccc(N(CCCl)CCCl)cc1)NC(C)=O)C(=O)OCC (stereo unspecified)	10µM*	18.6%	-1.5%	-9.1%	2.9%
CC1Oc2cc3c(-c4c(O)cc(O)c5c(O)c6c(cc45)OC(C)C(C)C6=O)c(O)cc(O)c3c(O)c2C(=O)C1C (stereo unspecified)	20µM*	?	2.1%	-24.2%	25.1µM*
CN1/C(=C\C=Nc2ccccc2)C(C)(C)c2ccccc21	?	?	-20.8%	-2.0%	?
CC(C)Br	·	3.8%	·	·	-12.7%
C(CCOCC1CO1)COCC1CO1 (stereo unspecified)	·	1.8%	·	·	6.5%
ClCCCCl	·	16.4%	·	·	22.1%
CNC[C@H](O)c1ccc(O)c(OC)c1	-5.1%[25.5 µM]	2.4%[21 µM]	·	-3.0%[21.4 µM]	i
Cn1c(O)c(/C=N/NC(=O)c2ccncc2)c(=O)n(C)c1=S	31.6µM*	-2.7%	6.3%	-8.2%	-1.6%
CCOC(=O)C1OC1(C)c1ccccc1 (stereo unspecified)	·	0.5%	·	·	-5.3%
CC[C@@H]1CN2CCc3cc(OC)c(OC)cc3[C@@H]2C[C@@H]1C[C@H]1NCCc2cc(OC)c(OC)cc21	-3.0%	12.3%	·	-9.5%	2.3%
Cc1nc2c(=O)n(C)c(=O)nc-2n(C)n1	2.1%	-1.1%	-11.2%	0.794µM*	i
COc1ccc(OC)c(N2C(=O)NC(=O)/C(=C/c3ccc([N+](=O)[O-])s3)C2=O)c1	25.1µM*	?	9.3%	10µM*	26.4%
N#CC(C#N)=Cc1ccc(C=C(C#N)C#N)cc1	15.8µM*	3.1%	6.7%	-17.8%	-18.5%
CCC12CCN(CCc3ccc(F)cc3)CC1Oc1c(O)cccc12 (stereo unspecified)	·	51.2%	·	·	·
Cc1ccc(N2C(=O)NC(=O)/C(=C/c3ccc(OC(=O)c4cccs4)cc3)C2=O)cc1	20µM*	-4.8%	5.2%	-1.5%	-7.3%
O=C1NC(=O)C(=Cc2ccc(OCCOc3ccc([N+](=O)[O-])cc3)cc2)C(=O)N1	28.2µM*	-12.0%	24.4%	-9.8%	2.9%
[Hg+][c]1ccccc1	·	·	·	2.5%	·
SMILES	JMJD2E inh	APEX1 inh	PKM2 activator	BLM helicase inh	RECQ1 inh
O=C(O)c1cc([N+](=O)[O-])cc([N+](=O)[O-])c1O	·	-3.9%	·	-2.3%	-13.1%
CCC(N)C(O)c1ccc(O)c(O)c1 (stereo unspecified)	14.1µM*	-3.9%	·	2.6%	12.2%
CC1(C)[C@H](C(=O)O[C@H](C#N)c2cccc(Oc3ccccc3)c2)[C@@H]1C=C(Br)Br	·	-2.0%	·	-5.9%	-18.6%
CN1C(=O)C(=Cc2ccccc2OCc2ccc(Cl)cc2)C(=O)N(C)C1=O	20µM*	1.3%	1.3%	-0.9%	-2.4%
O=[N+]([O-])c1cc(O)c(O)c([N+](=O)[O-])c1	10µM*	?	·	-8.3%	?
CCCCN1C(=O)NC(=O)/C(=C/c2cnc(SC)nc2)C1=O	25.1µM*	-2.4%	15.5%	-0.4%	-5.5%
O=C1NC(=S)N(C2CC2)C(=O)/C1=C/c1ccc2c(c1)CCN2CCCCl	?	?	14.8%	?	?
N#CC1=C(N)Oc2n[nH]c(-c3cccs3)c2C1c1ccco1 (stereo unspecified)	?	-0.5%	3.3%	-13.2%	31.6µM*
CCCCC(=O)N/N=C/c1c(O)n(CCc2ccc(OC)c(OC)c2)c(=O)[nH]c1=O	22.4µM*	-1.6%	-2.3%	3.0%	-2.4%
ClCC(Cl)CCl	·	5.3%	·	·	3.2%
O=C1NC(=O)N(c2ccc(Cl)cc2)C(=O)/C1=C\c1ccc(Sc2nc3ccccc3[nH]2)o1	-10.9%	?	20.0%	-15.2%	25.1µM*
Cc1ccc(S(=O)(=O)Oc2ccccc2C=C2C(=O)N(C)C(=O)N(C)C2=O)cc1	·	-6.8%	1.5%	0.5%	·
CC(C)CON=O	·	1.8%	·	·	-6.4%
CC(=O)[O-].CC(=O)[O-].O.O.O.[Pb+2]	·	-3.5%	·	·	-3.4%
N=C1/C(=C/c2ccc(OC(=O)c3ccco3)cc2)C(=O)N=C2SC=CN12	14.1µM*	-0.7%	-2.2%	-11.7%	i
Cc1ccc(N2C(=O)NC(=O)/C(=C/c3ccc(-c4ccc(C(=O)O)c(Cl)c4)o3)C2=O)cc1	?	?	25.1µM*	-1.2%	i
NC1CCCC[C@@H]1N (stereo partly specified)	·	10.3%	·	-1.2%	-9.3%
O=C1NC(=O)N(c2ccc3c(c2)OCO3)C(=O)/C1=C/c1ccsc1	-1.4%	-6.8%	9.3%	-3.3%	-8.5%
CC[C@@H]1C(=O)OC[C@@H]1Cc1cncn1C	25.1µM*!	2.7%	-1.1%	0.3%	-2.7%
CCn1nc(-c2ccccc2)nc2c(=O)n(C)c(=O)nc1-2	28.2µM*	?	2.7%	1.41µM*	-24.9%
